In PubChem BioAssay (EPA / NIEHS):
Calls of active or inactive are those of the source. Rule for the calls: active = hit-call score of the fitted dose curve at least 0.9, where 1 is the maximum; inactive = score below 0.9.

How the values were obtained:
[1] = read-out: Tissue Factor, F3 (gene 2152); assay: BSK_CASM3C_TissueFactor: BioMAP Diversity Plus: CASM3C Assay for Tissue Factor Biomarker Activity (AID 2283052); settings: primary human coronary artery smooth muscle cells; actives raise or lower the signal;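 note: cell surface tissue factor protein level read by ELISA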
[2] = read-out: Interferon-gamma inducible Protein 10 (IP10), CXCL10 (gene 3627); assay: BSK_hDFCGF_IP10: BioMAP Diversity Plus: hDFCGF Assay for Interferon-gamma inducible Protein 10 (IP10) Biomarker Activity (AID 2283053); settings: primary human foreskin fibroblasts; actives raise or lower the signal
How it was run: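 Primary human foreskin fibroblasts exposed to chemicals for 24 h. IP-10 measured by ELISA; changes fitted bidirectionally against DMSO baseline.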

[3] = read-out: Urokinase-type plasminogen activator receptor (uPAR), PLAUR (gene 5329); assay: BSK_CASM3C_uPAR: BioMAP Diversity Plus: CASM3C Assay for Urokinase-type plasminogen activator receptor (uPAR) Biomarker Activity (AID 2283054); settings: primary human coronary artery smooth muscle cells; actives raise or lower the signal;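 note: cell-surface uPAR protein level quantified by ELISA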
[4] = read-out: Vascular cell adhesion molecule 1 (VCAM1), VCAM1 (gene 7412); assay: BSK_CASM3C_VCAM1: BioMAP Diversity Plus: CASM3C Assay for Vascular cell adhesion molecule 1 (VCAM1) Biomarker Activity (AID 2283055); settings: primary human coronary artery smooth muscle cells; actives raise or lower the signal;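 note: VCAM-1 protein level quantified by ELISA on the cells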
[5] = read-out: Collagen III, COL3A1 (gene 1281); assay: BSK_hDFCGF_CollagenIII: BioMAP Diversity Plus: hDFCGF Assay for Collagen III Biomarker Activity (AID 2283056); settings: primary human foreskin fibroblasts; actives raise or lower the signal
How it was run: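 Response relative to DMSO, fitted in both directions, reflects ELISA-measured collagen III in human primary skin fibroblasts 24 h after compound addition.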

[6] = read-out: Epidermal growth factor receptor (EGFR), EGFR (gene 1956); assay: BSK_hDFCGF_EGFR: BioMAP Diversity Plus: hDFCGF Assay for Epidermal growth factor receptor (EGFR) Biomarker Activity (AID 2283057); settings: primary human foreskin fibroblasts; actives raise or lower the signal
How it was run: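 Primary human foreskin fibroblasts (hDFCGF system), sampled 24 h after dosing; EGFR quantified by ELISA. Bidirectional fit relative to DMSO baseline; SRB total-protein staining in parallel cultures for cytotoxicity.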

[7] = read-out: Interleukin-8 (IL8), CXCL8 (gene 3576); assay: BSK_hDFCGF_IL8: BioMAP Diversity Plus: hDFCGF Assay for Interleukin-8 (IL8) Biomarker Activity (AID 2283058); settings: primary human foreskin fibroblasts; actives raise or lower the signal
How it was run: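 Fibroblast monolayers (human foreskin, hDFCGF) received test chemical for 24 h before ELISA detection of IL-8; either increases or decreases relative to DMSO count as activity.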

[8] = BSK_hDFCGF_Proliferation: Cell Proliferation Assessment in the BioMAP Diversity Plus: hDFCGF Assay (AID 2283059); settings: primary human foreskin fibroblasts;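 note: curves fitted for both rise and fall of signal versus DMSO baseline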
How it was run: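 Primary human foreskin fibroblasts, sub-confluent; […]; 10% TCA fix, 0.1% SRB stain, A560 total protein. Gain/loss fitted bidirectionally vs DMSO control.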

[9] = read-out: Macrophage colony-stimulating factor (MCSF), CSF1 (gene 1435); assay: BSK_hDFCGF_MCSF: BioMAP Diversity Plus: hDFCGF Assay for Macrophage colony-stimulating factor (MCSF) Biomarker Activity (AID 2283060); settings: primary human foreskin fibroblasts; actives raise or lower the signal
How it was run: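 fibroblasts (human foreskin, primary), 24 h post-dose; M-CSF by ELISA; bidirectional fit, DMSO = baseline.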

[10] = BSK_hDFCGF_SRB: Viability Assessment in the BioMAP Diversity Plus: hDFCGF Assay (AID 2283061); settings: primary human foreskin fibroblasts;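 note: cells exposed to compound for 24 h before the read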
How it was run: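 SRB-based viability read on primary human skin fibroblasts at 24 h: TCA fixation, 0.1% dye, 560 nm. Gain or loss of signal is fitted against the DMSO negative control.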

[11] = read-out: TIMP metallopeptidase inhibitor 1 (TIMP1), TIMP1 (gene 7076); assay: BSK_hDFCGF_TIMP1: BioMAP Diversity Plus: hDFCGF Assay for TIMP metallopeptidase inhibitor 1 (TIMP1) Biomarker Activity (AID 2283062); settings: primary human foreskin fibroblasts; actives raise or lower the signal
How it was run: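 Bidirectional curve fitting against DMSO baseline yielded this endpoint, based on ELISA detection of TIMP-1 in primary human foreskin fibroblasts exposed to compound for 24 h.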

[12] = read-out: Monokine induced gamma interferon (MIG), CXCL9 (gene 4283); assay: BSK_hDFCGF_MIG: BioMAP Diversity Plus: hDFCGF Assay for Monokine induced gamma interferon (MIG) Biomarker Activity (AID 2283063); settings: primary human foreskin fibroblasts; actives raise or lower the signal
How it was run: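 Endpoint derived by bidirectional fitting relative to DMSO; MIG quantified via ELISA in primary human foreskin fibroblasts harvested 24 h after dosing.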

[13] = read-out: Matrix Metallopeptidase 1 (MMP1), MMP1 (gene 4312); assay: BSK_hDFCGF_MMP1: BioMAP Diversity Plus: hDFCGF Assay for Matrix Metallopeptidase 1 (MMP1) Biomarker Activity (AID 2283064); settings: primary human foreskin fibroblasts; actives raise or lower the signal
How it was run: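 Primary human foreskin fibroblasts exposed to chemicals for 24 h; MMP1 measured by ELISA. Cytotoxicity tracked by SRB staining in parallel cultures; bidirectional fit relative to DMSO.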

[14] = read-out: Vascular cell adhesion molecule 1 (VCAM1), VCAM1 (gene 7412); assay: BSK_hDFCGF_VCAM1: BioMAP Diversity Plus: hDFCGF Assay for Vascular cell adhesion molecule 1 (VCAM1) Biomarker Activity (AID 2283065); settings: primary human foreskin fibroblasts; actives raise or lower the signal;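 for AC50: VCAM-1 protein level quantified by ELISA after 24 h chemical exposure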
How it was run: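 Measured after 24 h chemical treatment of primary human skin fibroblasts, VCAM-1 was detected by ELISA and concentration-response analysed in both directions versus DMSO vehicle.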

[15] = read-out: Plasminogen activator inhibitor-1 (PAI1), SERPINE1 (gene 5054); assay: BSK_hDFCGF_PAI1: BioMAP Diversity Plus: hDFCGF Assay for Plasminogen activator inhibitor-1 (PAI1) Biomarker Activity (AID 2283066); settings: primary human foreskin fibroblasts; actives raise or lower the signal
How it was run: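 Human foreskin fibroblast primary cells, 24 h chemical exposure; PAI-1 measured by ELISA. Bidirectional fitting relative to DMSO; parallel cultures stained with SRB for total protein to flag overt cytotoxicity.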

[16] = read-out: Intercellular Adhesion Molecule 1 (ICAM1), ICAM1 (gene 3383); assay: BSK_KF3CT_ICAM1: BioMAP Diversity Plus: KF3CT Assay for Intercellular Adhesion Molecule 1 (ICAM1) Biomarker Activity (AID 2283067); settings: primary human keratinocytes with fibroblasts; actives raise or lower the signal
How it was run: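 Bidirectional curve fitting against a DMSO baseline was applied to ICAM-1 ELISA signal from primary human skin co-cultures harvested 24 h after treatment, with SRB staining of parallel wells for overt cytotoxicity.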

[17] = read-out: Interferon-gamma inducible Protein 10 (IP10), CXCL10 (gene 3627); assay: BSK_KF3CT_IP10: BioMAP Diversity Plus: KF3CT Assay for Interferon-gamma inducible Protein 10 (IP10) Biomarker Activity (AID 2283068); settings: primary human keratinocytes with fibroblasts; actives raise or lower the signal
How it was run: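 In a primary skin co-culture of keratinocytes and fibroblasts, IP-10 is quantified by ELISA at 24 h after dosing. SRB staining of parallel wells monitors overt toxicity. Curves are fitted both directions against DMSO.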

[18] = BSK_KF3CT_SRB: Viability Assessment in the BioMAP Diversity Plus: KF3CT Assay (AID 2283069); settings: primary human keratinocytes with fibroblasts;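 note: total protein by sulforhodamine B staining as a cytotoxicity measure; fitted for both signal gain and loss against DMSO baseline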
How it was run: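 Human keratinocyte and foreskin fibroblast co-culture exposed to chemical for 24 h. Total protein measured in parallel cultures by 0.1% sulforhodamine B staining after 10% TCA fixation, read at 560 nm; bidirectional fit relative to DMSO.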

[19] = read-out: Interleukin-1 alpha (IL1a), IL1A (gene 3552); assay: BSK_KF3CT_IL1a: BioMAP Diversity Plus: KF3CT Assay for Interleukin-1 alpha (IL1a) Biomarker Activity (AID 2283070); settings: primary human keratinocytes with fibroblasts; actives raise or lower the signal
How it was run: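 Primary human keratinocyte plus foreskin fibroblast co-culture, dosed and measured at 24 h in 96-well plates. IL-1a level quantified by ELISA; bidirectional fit relative to DMSO.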

[20] = read-out: TIMP metallopeptidase inhibitor 2 (TIMP2), TIMP2 (gene 7077); assay: BSK_KF3CT_TIMP2: BioMAP Diversity Plus: KF3CT Assay for TIMP metallopeptidase inhibitor 2 (TIMP2) Biomarker Activity (AID 2283071); settings: primary human keratinocytes with fibroblasts; actives raise or lower the signal
How it was run: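 Co-culture of human primary keratinocytes and foreskin fibroblasts, measured 24 h after chemical dosing. TIMP-2 quantified by ELISA and fitted in both directions relative to DMSO. Cytotoxicity checked in parallel cultures by SRB total-protein staining.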

Measured: AC50

O=C1OC(c2ccc(O)cc2)(c2ccc(O)cc2)c2ccccc21
inactive: [1] | [2] | [3] | [4] | [7] | [9] | [10] | [11] | [12] | [13] | [15] | [16] | [17] | [18]
active: [5] 30.2 µM | [6] 20 µM | [8] 28 µM | [14] 31.2 µM | [19] 28.8 µM

O=C(O)c1[nH]n(-c2ccc(S(=O)(=O)O)cc2)c(=O)c1N=Nc1ccc(S(=O)(=O)O)cc1
inactive: [1] | [2] | [3] | [4] | [5] | [6] | [7] | [8] | [9] | [10] | [11] | [12] | [13] | [14] | [15] | [16] | [17] | [18] | [19]

COC(=O)CCCC(=O)OC
inactive: [1] | [2] | [3] | [4] | [5] | [6] | [7] | [8] | [9] | [10] | [11] | [12] | [13] | [14] | [15] | [16] | [17] | [18] | [19]

Cc1cn([C@H]2C=C[C@@H](CO)O2)c(=O)[nH]c1=O
inactive: [1] | [2] | [3] | [4] | [5] | [6] | [7] | [8] | [9] | [10] | [11] | [12] | [13] | [14] | [15] | [16] | [17] | [18] | [19]

CCCCCCCCCCCCCCOS(=O)(=O)O
inactive: [1] | [3] | [4]
active: [2] 8.52 µM | [5] 7.78 µM | [6] 12.2 µM | [7] 12.4 µM | [8] 5.36 µM | [9] 9.53 µM | [10] 10.1 µM | [11] 9.76 µM | [12] 7.52 µM | [13] 5.54 µM | [14] 7.85 µM | [15] 9.05 µM | [16] 16.2 µM | [17] 8.99 µM | [18] 8 µM | [19] 10.3 µM | [20] 7.76 µM

O=C(O)CC(O)(CC(=O)O)C(=O)O
inactive: [1] | [2] | [3] | [4] | [5] | [6] | [7] | [8] | [9] | [10] | [11] | [12] | [13] | [14] | [15] | [16] | [17] | [18] | [19] | [20]

Nc1nc(Cl)nc2c1ncn2[C@H]1C[C@H](O)[C@@H](CO)O1
active: [8] 0.147 µM | [9] 1.01 µM | [15] 10.2 µM
inactive: [1] | [2] | [3] | [4] | [5] | [6] | [7] | [10] | [11] | [12] | [13] | [14] | [16] | [17] | [18] | [19]

C=CCc1ccc(OC)c(OC)c1
inactive: [1] | [2] | [3] | [4] | [5] | [6] | [7] | [8] | [9] | [10] | [11] | [12] | [13] | [14] | [15] | [16] | [17] | [18] | [19] | [20]

CC(=O)CC(c1ccccc1)c1c(O)c2ccccc2oc1=O (configuration not stated)
inactive: [1] | [2] | [3] | [4] | [5] | [6] | [7] | [8] | [9] | [10] | [11] | [12] | [13] | [14] | [15] | [16] | [17] | [18] | [19]

O=[Si]=O
inactive: [1] | [2] | [3] | [4] | [5] | [6] | [7] | [8] | [9] | [10] | [11] | [12] | [13] | [14] | [15] | [16] | [17] | [18] | [19]

Cc1ccc(-c2cc(C(F)(F)F)nn2-c2ccc(S(N)(=O)=O)cc2)cc1
inactive: [2] | [5] | [6] | [7] | [8] | [9] | [10] | [11] | [12] | [13] | [14] | [15] | [16] | [17] | [18] | [19] | [20]
active: [1] 36.7 µM | [3] 30.4 µM | [4] 29.9 µM

CCCC[C@H]1CN(CC2CCOCC2)C(=O)OC12CCN(C1(C)CCN(C(=O)c3c(C)ncnc3C)CC1)CC2
inactive: [1] | [2] | [3] | [4] | [5] | [6] | [7] | [8] | [9] | [10] | [11] | [12] | [13] | [14] | [15] | [16] | [17] | [18] | [19]

CCCCCCCC(=O)OC
inactive: [1] | [2] | [3] | [4] | [5] | [6] | [7] | [8] | [9] | [10] | [11] | [12] | [13] | [14] | [15] | [16] | [17] | [18] | [19] | [20]
